# Data as given in ChEMBL document CHEMBL2218924, “A broad activity screen in support of a chemogenomic map for kinase signalling research and drug discovery” (Biochem J, 2013).
# Legend:
# [1] = target: T1, Serine/threonine-protein kinase TBK1 (Homo sapiens) (UniProt Q9UHD2); details: at 10 µM
# T1 sequence (whole entry): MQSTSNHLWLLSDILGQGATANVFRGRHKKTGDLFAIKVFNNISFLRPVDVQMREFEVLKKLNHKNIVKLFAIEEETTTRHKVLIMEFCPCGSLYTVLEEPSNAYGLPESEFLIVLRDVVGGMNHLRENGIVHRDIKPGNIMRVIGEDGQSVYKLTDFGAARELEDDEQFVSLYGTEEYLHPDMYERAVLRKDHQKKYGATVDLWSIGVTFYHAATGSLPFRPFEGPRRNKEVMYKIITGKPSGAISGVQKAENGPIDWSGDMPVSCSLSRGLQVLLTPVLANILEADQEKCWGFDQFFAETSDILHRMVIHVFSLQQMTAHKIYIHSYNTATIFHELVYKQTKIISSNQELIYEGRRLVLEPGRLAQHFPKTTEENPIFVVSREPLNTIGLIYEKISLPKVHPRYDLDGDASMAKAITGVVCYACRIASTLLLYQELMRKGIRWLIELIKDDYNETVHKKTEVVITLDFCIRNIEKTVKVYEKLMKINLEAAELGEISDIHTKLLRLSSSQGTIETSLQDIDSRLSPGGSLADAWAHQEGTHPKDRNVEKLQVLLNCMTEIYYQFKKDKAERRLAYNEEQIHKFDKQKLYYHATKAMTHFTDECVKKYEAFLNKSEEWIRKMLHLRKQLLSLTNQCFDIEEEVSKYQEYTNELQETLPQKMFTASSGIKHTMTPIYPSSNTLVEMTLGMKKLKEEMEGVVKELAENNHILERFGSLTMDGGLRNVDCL
# [2] = target: T2, TGF-beta receptor type-1 (Homo sapiens) (UniProt P36897); details: at 1 µM
# T2 sequence (whole entry): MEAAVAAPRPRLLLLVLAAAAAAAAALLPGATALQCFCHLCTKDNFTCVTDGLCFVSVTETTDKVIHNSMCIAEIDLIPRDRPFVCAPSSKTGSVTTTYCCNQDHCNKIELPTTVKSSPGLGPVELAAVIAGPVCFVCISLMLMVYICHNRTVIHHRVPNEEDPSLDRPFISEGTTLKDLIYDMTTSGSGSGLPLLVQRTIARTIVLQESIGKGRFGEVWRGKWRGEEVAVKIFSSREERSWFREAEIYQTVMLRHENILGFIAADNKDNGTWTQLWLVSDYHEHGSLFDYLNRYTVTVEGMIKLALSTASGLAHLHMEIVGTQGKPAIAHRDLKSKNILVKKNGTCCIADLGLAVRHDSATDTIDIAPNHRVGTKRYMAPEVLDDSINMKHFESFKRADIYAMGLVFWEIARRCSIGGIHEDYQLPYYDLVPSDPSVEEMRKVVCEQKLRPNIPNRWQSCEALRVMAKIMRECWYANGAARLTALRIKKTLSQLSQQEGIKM
# [3] = target: T2, TGF-beta receptor type-1 (Homo sapiens); details: at 10 µM
# [4] = target: Insulin-like growth factor 1 receptor (Homo sapiens) (UniProt P08069); details: at 1 µM
# Chain of Insulin-like growth factor 1 receptor (Homo sapiens) (P08069 31-736 limits assumed): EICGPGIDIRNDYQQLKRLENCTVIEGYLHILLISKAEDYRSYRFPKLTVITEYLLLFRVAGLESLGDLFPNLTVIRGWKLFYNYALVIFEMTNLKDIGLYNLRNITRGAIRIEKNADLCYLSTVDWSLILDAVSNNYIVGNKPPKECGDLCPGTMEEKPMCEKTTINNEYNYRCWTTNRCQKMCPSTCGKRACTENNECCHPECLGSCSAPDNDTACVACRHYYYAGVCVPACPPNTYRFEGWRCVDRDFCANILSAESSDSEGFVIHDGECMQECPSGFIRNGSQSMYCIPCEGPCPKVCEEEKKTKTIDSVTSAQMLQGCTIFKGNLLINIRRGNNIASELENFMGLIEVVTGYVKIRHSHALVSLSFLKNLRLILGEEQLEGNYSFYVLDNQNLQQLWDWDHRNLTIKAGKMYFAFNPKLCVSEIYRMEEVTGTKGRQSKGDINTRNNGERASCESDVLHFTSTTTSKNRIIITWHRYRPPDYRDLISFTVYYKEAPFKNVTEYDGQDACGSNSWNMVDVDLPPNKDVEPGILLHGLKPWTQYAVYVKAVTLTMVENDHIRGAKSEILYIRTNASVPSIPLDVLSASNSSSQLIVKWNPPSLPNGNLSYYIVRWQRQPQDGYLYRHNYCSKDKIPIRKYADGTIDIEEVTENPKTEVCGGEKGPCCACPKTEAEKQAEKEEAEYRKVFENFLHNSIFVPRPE
# Chain of Insulin-like growth factor 1 receptor (Homo sapiens) (P08069 741-1367 limits assumed): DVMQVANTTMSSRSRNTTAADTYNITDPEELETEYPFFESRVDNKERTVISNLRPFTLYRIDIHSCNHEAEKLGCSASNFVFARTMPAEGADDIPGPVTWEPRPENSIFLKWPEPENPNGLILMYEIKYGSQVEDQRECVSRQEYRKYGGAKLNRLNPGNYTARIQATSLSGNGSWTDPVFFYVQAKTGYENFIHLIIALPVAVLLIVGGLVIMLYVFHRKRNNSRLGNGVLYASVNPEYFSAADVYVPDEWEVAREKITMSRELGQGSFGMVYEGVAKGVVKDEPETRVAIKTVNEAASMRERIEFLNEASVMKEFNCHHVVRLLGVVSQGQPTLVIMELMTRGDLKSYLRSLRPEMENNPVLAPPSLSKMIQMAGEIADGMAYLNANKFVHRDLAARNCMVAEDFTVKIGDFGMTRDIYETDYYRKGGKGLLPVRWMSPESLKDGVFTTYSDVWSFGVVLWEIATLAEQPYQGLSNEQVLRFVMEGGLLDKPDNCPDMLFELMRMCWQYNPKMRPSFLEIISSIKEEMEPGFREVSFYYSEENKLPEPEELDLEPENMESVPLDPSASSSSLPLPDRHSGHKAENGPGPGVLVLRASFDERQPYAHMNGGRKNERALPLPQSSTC
# [5] = target: Insulin-like growth factor 1 receptor (Homo sapiens) (UniProt P08069); details: at 10 µM
# [6] = target: T3, Inhibitor of nuclear factor kappa-B kinase subunit alpha (Homo sapiens) (UniProt O15111); details: at 1 µM
# T3 sequence (whole entry): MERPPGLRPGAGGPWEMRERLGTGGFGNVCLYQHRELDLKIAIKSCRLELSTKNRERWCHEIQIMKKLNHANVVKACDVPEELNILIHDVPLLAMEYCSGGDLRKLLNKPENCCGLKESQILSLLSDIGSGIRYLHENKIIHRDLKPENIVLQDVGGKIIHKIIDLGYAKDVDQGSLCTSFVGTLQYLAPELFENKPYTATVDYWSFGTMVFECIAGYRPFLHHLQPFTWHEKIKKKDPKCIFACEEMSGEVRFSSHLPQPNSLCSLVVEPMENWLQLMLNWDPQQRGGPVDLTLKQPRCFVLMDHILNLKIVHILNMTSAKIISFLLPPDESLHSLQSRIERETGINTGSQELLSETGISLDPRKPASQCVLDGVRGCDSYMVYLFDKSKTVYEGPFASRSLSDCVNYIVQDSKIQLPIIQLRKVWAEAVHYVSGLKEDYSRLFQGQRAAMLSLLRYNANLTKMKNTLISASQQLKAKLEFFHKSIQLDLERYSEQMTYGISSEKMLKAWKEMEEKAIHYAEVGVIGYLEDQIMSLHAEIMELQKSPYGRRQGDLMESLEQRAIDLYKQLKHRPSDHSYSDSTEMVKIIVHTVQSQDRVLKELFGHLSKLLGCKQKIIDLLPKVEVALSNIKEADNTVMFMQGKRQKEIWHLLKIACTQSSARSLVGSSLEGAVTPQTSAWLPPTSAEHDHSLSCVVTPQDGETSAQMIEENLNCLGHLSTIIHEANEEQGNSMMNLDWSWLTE
# [7] = target: T3, Inhibitor of nuclear factor kappa-B kinase subunit alpha (Homo sapiens); details: at 10 µM
# [8] = target: T4, Inhibitor of nuclear factor kappa-B kinase subunit beta (Homo sapiens) (UniProt O14920); details: at 1 µM
# T4 sequence (whole entry): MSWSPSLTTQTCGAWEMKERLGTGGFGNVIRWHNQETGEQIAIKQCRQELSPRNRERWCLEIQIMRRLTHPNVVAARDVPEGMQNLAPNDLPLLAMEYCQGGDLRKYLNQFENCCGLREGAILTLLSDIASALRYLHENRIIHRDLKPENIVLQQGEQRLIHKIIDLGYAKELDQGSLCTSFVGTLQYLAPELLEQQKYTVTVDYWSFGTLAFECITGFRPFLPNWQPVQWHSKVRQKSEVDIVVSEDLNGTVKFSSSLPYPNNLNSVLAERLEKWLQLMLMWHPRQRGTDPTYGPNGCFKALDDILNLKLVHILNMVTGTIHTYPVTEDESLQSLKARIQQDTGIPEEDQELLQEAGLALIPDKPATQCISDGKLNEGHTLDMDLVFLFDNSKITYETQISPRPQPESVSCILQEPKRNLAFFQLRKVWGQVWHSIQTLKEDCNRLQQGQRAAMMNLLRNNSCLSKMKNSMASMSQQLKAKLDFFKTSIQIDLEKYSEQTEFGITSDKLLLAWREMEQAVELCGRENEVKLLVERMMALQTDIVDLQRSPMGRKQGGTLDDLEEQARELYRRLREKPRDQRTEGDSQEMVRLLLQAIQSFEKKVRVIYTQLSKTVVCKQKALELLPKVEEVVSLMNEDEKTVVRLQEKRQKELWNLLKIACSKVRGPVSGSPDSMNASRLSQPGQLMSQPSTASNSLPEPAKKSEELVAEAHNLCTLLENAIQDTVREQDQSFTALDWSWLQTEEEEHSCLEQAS
# [9] = target: T4, Inhibitor of nuclear factor kappa-B kinase subunit beta (Homo sapiens); details: at 10 µM
# [10] = target: Insulin receptor (Homo sapiens) (UniProt P06213); details: at 1 µM
# Chain of Insulin receptor (Homo sapiens) (P06213 28-758 limits assumed): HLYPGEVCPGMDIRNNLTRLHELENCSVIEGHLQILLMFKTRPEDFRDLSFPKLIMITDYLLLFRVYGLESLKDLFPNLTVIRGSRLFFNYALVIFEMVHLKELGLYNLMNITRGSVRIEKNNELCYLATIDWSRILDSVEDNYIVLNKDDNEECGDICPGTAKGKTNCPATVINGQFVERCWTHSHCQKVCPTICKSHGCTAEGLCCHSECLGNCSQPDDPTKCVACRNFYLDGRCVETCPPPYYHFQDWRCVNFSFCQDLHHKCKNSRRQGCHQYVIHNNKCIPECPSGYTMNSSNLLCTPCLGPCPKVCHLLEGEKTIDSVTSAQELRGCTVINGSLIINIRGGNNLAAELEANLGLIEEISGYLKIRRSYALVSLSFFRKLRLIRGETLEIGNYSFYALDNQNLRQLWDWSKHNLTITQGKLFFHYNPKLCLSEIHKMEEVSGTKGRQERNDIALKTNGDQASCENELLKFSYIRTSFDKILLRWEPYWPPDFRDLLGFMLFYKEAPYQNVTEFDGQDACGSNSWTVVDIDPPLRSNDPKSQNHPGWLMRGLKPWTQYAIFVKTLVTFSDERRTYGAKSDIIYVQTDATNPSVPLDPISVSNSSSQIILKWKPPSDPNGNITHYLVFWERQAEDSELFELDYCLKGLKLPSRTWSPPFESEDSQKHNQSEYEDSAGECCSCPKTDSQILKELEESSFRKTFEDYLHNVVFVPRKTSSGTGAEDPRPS
# Chain of Insulin receptor (Homo sapiens) (P06213 763-1382 limits assumed): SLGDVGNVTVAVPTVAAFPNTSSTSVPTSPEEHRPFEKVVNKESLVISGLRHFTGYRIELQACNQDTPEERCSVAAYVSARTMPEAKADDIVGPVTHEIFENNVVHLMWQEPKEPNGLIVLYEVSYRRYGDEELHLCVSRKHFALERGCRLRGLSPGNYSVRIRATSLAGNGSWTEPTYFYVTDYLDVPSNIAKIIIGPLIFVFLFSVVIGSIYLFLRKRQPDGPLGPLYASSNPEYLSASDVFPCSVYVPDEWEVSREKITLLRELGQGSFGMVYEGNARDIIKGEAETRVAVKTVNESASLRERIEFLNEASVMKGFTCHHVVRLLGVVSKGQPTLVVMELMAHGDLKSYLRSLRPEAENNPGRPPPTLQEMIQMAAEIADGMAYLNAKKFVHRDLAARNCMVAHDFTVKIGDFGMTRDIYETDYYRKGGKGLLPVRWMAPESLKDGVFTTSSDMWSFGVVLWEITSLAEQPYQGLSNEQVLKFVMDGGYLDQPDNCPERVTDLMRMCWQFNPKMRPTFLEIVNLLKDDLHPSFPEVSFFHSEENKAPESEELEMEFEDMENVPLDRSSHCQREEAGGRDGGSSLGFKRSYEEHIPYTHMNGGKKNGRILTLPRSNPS
smiles,measurement,setting,value
CN(C)c1ccc(/C=C2\C(=O)Nc3ccccc32)cc1,residual activity,[1],45%
same,residual activity,[2],93%
same,residual activity,[3],98%
same,residual activity,[4],105%
same,residual activity,[5],103%
same,residual activity,[6],102%
same,residual activity,[7],120%
same,residual activity,[8],112%
same,residual activity,[9],93%
same,residual activity,[10],99%
